PAFAH1B3 inh – inhibitors of human PAFAH1B3; recombinant PAFAH1B3, FP-rhodamine probe, fluorescence polarization; inhibition, % at 3.39 µM; 340,000 tested, 0.28% active;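 active = inhibition above the screen-wide average of all tested compounds plus 3 SD, cut at about 25% in these data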;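 note: 0% = enzyme with DMSO only and 100% = wells lacking PAFAH1B3 protein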
Target sequence (Q15102 whole entry, looked up): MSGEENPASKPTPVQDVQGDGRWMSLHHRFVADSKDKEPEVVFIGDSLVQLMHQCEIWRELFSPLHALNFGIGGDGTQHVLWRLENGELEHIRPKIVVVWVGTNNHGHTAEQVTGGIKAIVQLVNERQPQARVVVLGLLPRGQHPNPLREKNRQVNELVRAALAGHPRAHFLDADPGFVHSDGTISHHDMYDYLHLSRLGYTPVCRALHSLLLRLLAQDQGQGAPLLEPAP
PAFAH2 FP inh – PAFAH2 (human) inhibition; Q99487; recombinant PAFAH2, FP-rhodamine activity probe, fluorescence polarization; inhibition, % at 3.39 µM; 340,000 tested, 0.99% active;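 active = inhibition above the mean over all tested compounds plus 3 SD, cut at about 30% in these data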;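 note: inhibitors block probe labeling of enzyme so polarization drops; 0% = enzyme with DMSO and 100% = wells lacking PAFAH2 protein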
pPAFAH inh – pPAFAH (human) enzyme inhibition. recombinant pPAFAH, FP-rhodamine probe fluorescence polarization. inhibition, % at 3.39 µM. AID 463082. Q13093. 330,000 tested, 1.5% active;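 active = inhibition above the mean inhibition across the screen plus 3 SD, cut at about 25% in these data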;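 note: inhibitors block binding of the rhodamine activity-based probe so polarization drops; 0% = enzyme with DMSO and 100% = wells lacking pPAFAH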
Target sequence (Q13093 whole entry, looked up): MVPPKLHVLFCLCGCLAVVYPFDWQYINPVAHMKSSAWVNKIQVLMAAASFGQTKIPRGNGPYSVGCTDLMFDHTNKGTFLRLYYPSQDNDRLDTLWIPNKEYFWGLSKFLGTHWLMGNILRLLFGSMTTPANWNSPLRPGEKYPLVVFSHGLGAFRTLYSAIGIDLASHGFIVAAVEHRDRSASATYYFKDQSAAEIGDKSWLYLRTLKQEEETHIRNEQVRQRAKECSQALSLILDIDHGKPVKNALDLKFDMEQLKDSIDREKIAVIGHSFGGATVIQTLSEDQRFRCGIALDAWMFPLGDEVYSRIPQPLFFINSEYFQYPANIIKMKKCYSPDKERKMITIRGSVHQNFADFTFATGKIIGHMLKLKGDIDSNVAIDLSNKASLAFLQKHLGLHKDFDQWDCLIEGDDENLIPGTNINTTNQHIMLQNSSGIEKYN
PAFAH1B2 inh – inhibitors of human PAFAH1B2; inhibition, % at 3.39 µM; 340,000 tested, 1.2% active; recombinant PAFAH1B2, FP-rhodamine activity probe, fluorescence polarization;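 active = inhibition above the mean of all tested compounds plus 3 SD, cut at about 24% in these data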;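 note: 0% = enzyme with DMSO and 100% = wells lacking PAFAH1B2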
TCR CD3 inh – human TCR-CD3 binding inhibition; TAMRA-labeled TCR probe fluorescence, biochemical; inhibition, % at 9.4 µM; 360,000 tested, 0.37% active;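 note: recombinant mutant TCR 2C K166C tagged with TAMRA read by polarization; 0% = receptor in buffer alone and 100% = receptor with positive control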
pPAFAH FP conf – confirmation of human plasma PAF acetylhydrolase (pPAFAH) inhibitors; 2,300 tested, 72% active; shares compounds with pPAFAH inh; inhibition, % at 3.39 µM; AID 463230; recombinant pPAFAH, FP-Rh probe fluorescence polarization;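 active = mean inhibition of the triplicate above the hit cutoff set for the earlier primary screen, cut at about 25% in these data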;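 note: 0% = enzyme with DMSO and 100% = wells lacking pPAFAH enzyme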
PAFAH2 FP conf – PAFAH2 (human) inhibition, confirmed | shares compounds with PAFAH2 FP inh | recombinant PAFAH2, FP-rhodamine activity probe, fluorescence polarization | inhibition, % at 3.39 µM | 2,300 tested, 65% active | AID 493030;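 active = mean inhibition over three repeats above a set limit taken from the earlier primary screen, cut at about 30% in these data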;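 note: inhibitor blocks binding of rhodamine activity probe so polarization falls; 0% = enzyme with DMSO and 100% = wells lacking PAFAH2 protein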
BSA TAMRA ctr – BSA probe counter-screen for TCR-CD3 inhibitors | AID 652035 | TAMRA-labeled BSA probe fluorescence counterscreen | 1,200 tested, 10% active | shares compounds with TCR CD3 inh | inhibition, % at 9.4 µM; in the data active = inhibition above about 23%;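 note: 0% = buffer low control and 100% = reference high control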
TCR-CD3 conf – TCR-CD3 interaction inhibition, confirmation | inhibition, % at 9.4 µM | 1,200 tested, 48% active | shares compounds with TCR CD3 inh | AID 652036 | TAMRA-labeled TCR probe fluorescence binding assay
An asterisk follows results filed as active; · = no result given. Hits are enriched below; roughly 2.7% of the tested compounds scored in any of these assays. Cut-off read from the data, not from the text of the source, unless noted: active = inhibition above about 19%; inactive = the rest.

SMILES | PAFAH1B3 inh | PAFAH2 FP inh | pPAFAH inh | PAFAH1B2 inh | TCR CD3 inh | pPAFAH FP conf | BSA TAMRA ctr | TCR-CD3 conf | others
COC(=O)[C@]12C[C@H](CC(=O)NCc3ccc(OC)c(OC)c3)C(=O)N(CCc3ccc(OC)c(OC)c3)C1=C[C@H](C(C)(C)C)O[C@@H]2C | · | · | · | · | 0.5 | · | · | ·
COc1cccc(S(=O)(=O)N(C)C[C@@H]2Oc3ncc(Br)cc3C(=O)N([C@H](C)CO)C[C@@H]2C)c1 | · | · | · | · | 5.2 | · | · | ·
C[C@@H]1CCCCO[C@H](CN(C)C(=O)Cc2ccccc2)[C@H](C)CN([C@@H](C)CO)C(=O)c2cc(NC(=O)Nc3ccc(F)cc3)ccc2O1 | · | · | · | · | 0.7 | · | · | ·
N#Cc1c(SCC(=O)Nc2nccs2)sc2c(O)cc(=O)[nH]c12 | 21.8 | 32.2* | 37.4* | 16.7 | 19.8* | 9.8 | -12.8 | 15.4
COc1ccc(S(=O)(=O)N(C)C[C@H]2Oc3ccc(NS(=O)(=O)c4ccccc4)cc3CC(=O)N([C@H](C)CO)C[C@@H]2C)cc1 | 10.7 | 4.5 | 15.4 | 11.1 | 3.8 | · | · | ·
NN1C(=O)/C(=C\c2ccco2)SC1=S | · | · | 41.6* | · | 20.4* | 1.7 | -0.1 | 5.9
CN(CC(=O)Nc1cccc(F)c1)C(=O)C1CCN(S(=O)(=O)c2ccc3c(c2)OCCO3)CC1 | 0.6 | 3.0 | 3.6 | 2.5 | 5.2 | · | · | ·
O=C1/C(=C\c2cccc([N+](=O)[O-])c2O)SC(=S)N1Cc1ccccc1 | -12.5 | 2.3 | 34.7* | -0.8 | 82.2* | 77.0* | -89.0 | 8.8
N#Cc1c(SCC(=O)Nc2nc3ccccc3s2)sc2c(O)cc(=O)[nH]c12 | 27.6* | 34.5* | 40.7* | 18.8 | 19.2* | 30.6* | -14.4 | 15.0
CSc1nsc(/C=C/Nc2ccc(O)cc2C)c1C#N | 13.6 | 22.1 | 48.0* | 12.1 | 26.9* | 9.4 | 7.8 | 4.3
Cc1cccc(NC(=O)CNC(=O)COC(=O)C2CC2C)c1C (stereo unspecified) | 2.8 | 2.9 | -0.3 | 0.7 | 2.4 | · | · | ·
CN=c1scc(-c2cccs2)n1/N=C/c1ccc(O)c(O)c1O | -4.3 | 12.2 | 51.4* | -1.6 | 28.1* | 65.2* | -20.0 | 22.5*
CC(C)C[C@H]1CN(CCCC[C@H]2CNC(=O)C(=O)N2CCc2ccc(O)cc2)C(=O)C(=O)N1CCc1ccc(O)cc1 | · | · | · | · | 2.4 | · | · | ·
COc1cc(-c2oc3cc(O)cc(O)c3c(=O)c2O[C@@H]2O[C@H](COC3O[C@@H](C)[C@H](O)[C@@H](O)[C@H]3O)[C@@H](O)[C@H](O)[C@H]2O)ccc1O (stereo partly specified) | 5.5 | -8.0 | -3.8 | 3.5 | 2.5 | · | · | ·
CCCC(=O)NNC(=O)Nc1ccccc1 | -1.8 | -2.7 | 4.8 | 0.5 | · | · | · | ·
Cc1nn(CC(=O)Nc2cccc(Cl)c2)c(=O)c2cc(-c3ccccc3)nn12 | 4.6 | -4.2 | 7.4 | 3.6 | -1.3 | · | · | ·
Cn1c(=O)c(N)c2c3c(c(Br)ccc31)C(=O)c1ccccc1-2 | 38.3* | 40.0* | 42.6* | 28.7* | 31.7* | 39.4* | 17.7 | 22.8*
CCn1c(CSc2nc3ccccc3s2)nnc1SCC(=O)c1ccc(O)c(O)c1 | 11.5 | 49.7* | 40.5* | 7.1 | 23.2* | 93.8* | -17.7 | 29.1* | PAFAH2 FP conf=23.1
C/C(=N\OCc1nc2ccccc2c(=O)n1/N=C/c1cc(C)cc([N+](=O)[O-])c1O)c1ccccc1 | 3.6 | 1.6 | 45.6* | 0.0 | 39.1* | 4.3 | -5.7 | 49.8*
COCCN=c1scc(-c2ccco2)n1/N=C/c1ccc(O)c(O)c1O | 7.9 | 25.0 | 63.8* | -8.2 | 25.8* | 66.8* | -28.2 | 23.8*
C=CCN=c1scc(-c2ccco2)n1/N=C/c1ccc(O)c(O)c1O | 5.8 | 7.3 | 49.5* | -0.8 | 21.3* | 68.3* | -19.9 | 14.4
CC1=NN(c2cccc(C(=O)O)c2)C(=O)/C1=C\C=C\c1ccco1 | 13.0 | 48.5* | 44.8* | 10.1 | 19.1* | 32.0* | -10.4 | 15.1
Clc1cccc(-c2ccc(/C=N/n3cnnc3)o2)c1 | 8.6 | -6.0 | -3.2 | 7.0 | 3.8 | · | · | ·
Cc1cc(C)cc(C(=O)Nc2ccc(NC(=O)Cc3ccccc3)cc2)c1 | 7.6 | 5.6 | -0.3 | 0.2 | -10.0 | · | · | ·
CCCCCCCCN1C(=O)[C@@H](CC(=O)NCc2ccc(OC)c(OC)c2)C[C@@]2(C(=O)OC)C1=C[C@H](C1CCCC1)O[C@@H]2C | · | · | · | · | -2.4 | · | · | ·
SMILES | PAFAH1B3 inh | PAFAH2 FP inh | pPAFAH inh | PAFAH1B2 inh | TCR CD3 inh | pPAFAH FP conf | BSA TAMRA ctr | TCR-CD3 conf | others
Cc1c(NC(=S)N/N=C/c2cc([N+](=O)[O-])ccc2O)c(=O)n(-c2ccccc2)n1C | 25.1 | 23.3 | 47.2* | 19.1 | 31.7* | 16.8 | -4.8 | 30.9*
Cc1ccc(C(CC(=O)O)NC(=O)CCNC(=O)c2ccco2)cc1 (stereo unspecified) | -5.2 | -5.0 | · | 0.0 | 5.3 | · | · | ·
O=C(CCCOc1ccc(Cl)cc1Cl)Nc1cc(S(=O)(=O)N2CCOCC2)ccc1N1CCOCC1 | 4.1 | 2.9 | · | 2.9 | 5.2 | · | · | ·
COc1ccc(N2C(=NC(=O)C3CCCCC3)SC3CS(=O)(=O)CC32)cc1Cl (stereo unspecified) | 8.6 | 6.0 | 3.7 | 4.2 | 0.5 | · | · | ·
COc1ccccc1NC(=O)COC(=O)c1ccccc1OCC(=O)Nc1ccc(SC(F)F)cc1 | 1.3 | 4.4 | 2.7 | 0.2 | -5.7 | · | · | ·
Cc1cc2cc(CNS(=O)(=O)c3ccccc3)ccc2n1C | 6.1 | 17.5 | 47.2* | 13.1 | 50.3* | 35.1* | 7.1 | 18.7
COc1cccc(C(=O)O/N=C(\N)c2ccc(C)cc2)c1 | 16.1 | 5.9 | 5.3 | 2.0 | -1.4 | · | · | ·
O=C1/C(=C/c2ccc(O)c([N+](=O)[O-])c2)SC(=S)N1Cc1ccccc1 | -2.9 | 25.3 | 11.0 | 4.7 | 1.4 | · | · | ·
Cc1nc2ccccc2c(=O)n1/N=C/c1ccc(O)c(O)c1O | 27.1* | 45.5* | 86.8* | 7.0 | 40.8* | 46.7* | -10.5 | 24.9*
Nc1[nH]c(C(=O)c2ccccc2)c(-c2ccc(Cl)cc2F)c1C(=O)NCCc1c[nH]c2ccccc12 | · | · | · | · | -2.4 | · | · | ·
CCCCn1c(NC(C)=O)c(C#N)c2nc3ccccc3nc21 | 4.1 | 3.9 | 8.5 | 4.6 | 2.7 | · | · | ·
CN=c1scc(C)n1/N=C/c1ccc(O)c(O)c1O | 7.8 | 5.2 | 60.1* | -1.2 | 52.7* | 8.9 | -16.1 | 64.9*
CC(=O)Nc1ccc(OCC(O)Cn2nc(C)c(C)c2C)cc1 (stereo unspecified) | 9.2 | 12.9 | 0.4 | 2.8 | 4.5 | · | · | ·
CCNc1ccccc1CP(=O)(c1ccccc1)c1ccccc1O (stereo unspecified) | · | · | 42.1* | · | 51.2* | 7.8 | 3.8 | 5.2
COC(=O)N1C[C@H](OC(=S)Nc2ccc(OC)cc2OC)[C@H]2C[C@@H]1c1ccccc1O2 | · | · | · | · | -0.8 | · | · | ·
CCCc1nnc(SCC(=O)Nc2cccc(Cl)c2Cl)o1 | 7.8 | -2.0 | 3.6 | 2.6 | -0.2 | · | · | ·
Nc1ccc(Nc2ccccc2)c(S(=O)(=O)O)c1 | 9.3 | 18.4 | 60.2* | 4.0 | 22.4* | 7.7 | -2.7 | 8.7
CCOc1cc(CNCc2ccccc2)ccc1OCc1ccc(Cl)cc1 | 12.2 | 13.8 | -3.4 | 7.7 | -3.7 | · | · | ·
CC(=O)Nc1ccc(NC(=O)C(C)OC(=O)C(C)SCC(=O)Nc2ccc(F)cc2)cc1 (stereo unspecified) | 6.4 | 4.4 | 3.3 | -1.5 | 6.5 | · | · | ·
O=C(CN1C(=O)/C(=C/c2ccco2)SC1=S)NC1CCS(=O)(=O)C1 (stereo unspecified) | 16.0 | 19.6 | 38.4* | 3.5 | 22.1* | 1.0 | -7.3 | 1.4
O=C(NCC1CCCO1)c1cccc(S(=O)(=O)Nc2ccccc2Cl)c1 (stereo unspecified) | · | · | · | · | -4.0 | · | · | ·

Source: PubChem BioAssay (The Scripps Research Institute Molecular Screening Center)
